From ChEMBL document CHEMBL1201862, “PubChem BioAssay data set” (2004)
About 2,100 (0.53%) of roughly 400,000 compounds were called active. About 14% were inconclusive and are not listed. No rule for the calls is given here. Only a selection was taken, and actives are over-represented in it overall.

target: Ataxin-2 (Homo sapiens) (UniProt Q99700); assay: qHTS for Inhibitors of ATXN expression.; format: functional
Sequence (Q99700 whole entry): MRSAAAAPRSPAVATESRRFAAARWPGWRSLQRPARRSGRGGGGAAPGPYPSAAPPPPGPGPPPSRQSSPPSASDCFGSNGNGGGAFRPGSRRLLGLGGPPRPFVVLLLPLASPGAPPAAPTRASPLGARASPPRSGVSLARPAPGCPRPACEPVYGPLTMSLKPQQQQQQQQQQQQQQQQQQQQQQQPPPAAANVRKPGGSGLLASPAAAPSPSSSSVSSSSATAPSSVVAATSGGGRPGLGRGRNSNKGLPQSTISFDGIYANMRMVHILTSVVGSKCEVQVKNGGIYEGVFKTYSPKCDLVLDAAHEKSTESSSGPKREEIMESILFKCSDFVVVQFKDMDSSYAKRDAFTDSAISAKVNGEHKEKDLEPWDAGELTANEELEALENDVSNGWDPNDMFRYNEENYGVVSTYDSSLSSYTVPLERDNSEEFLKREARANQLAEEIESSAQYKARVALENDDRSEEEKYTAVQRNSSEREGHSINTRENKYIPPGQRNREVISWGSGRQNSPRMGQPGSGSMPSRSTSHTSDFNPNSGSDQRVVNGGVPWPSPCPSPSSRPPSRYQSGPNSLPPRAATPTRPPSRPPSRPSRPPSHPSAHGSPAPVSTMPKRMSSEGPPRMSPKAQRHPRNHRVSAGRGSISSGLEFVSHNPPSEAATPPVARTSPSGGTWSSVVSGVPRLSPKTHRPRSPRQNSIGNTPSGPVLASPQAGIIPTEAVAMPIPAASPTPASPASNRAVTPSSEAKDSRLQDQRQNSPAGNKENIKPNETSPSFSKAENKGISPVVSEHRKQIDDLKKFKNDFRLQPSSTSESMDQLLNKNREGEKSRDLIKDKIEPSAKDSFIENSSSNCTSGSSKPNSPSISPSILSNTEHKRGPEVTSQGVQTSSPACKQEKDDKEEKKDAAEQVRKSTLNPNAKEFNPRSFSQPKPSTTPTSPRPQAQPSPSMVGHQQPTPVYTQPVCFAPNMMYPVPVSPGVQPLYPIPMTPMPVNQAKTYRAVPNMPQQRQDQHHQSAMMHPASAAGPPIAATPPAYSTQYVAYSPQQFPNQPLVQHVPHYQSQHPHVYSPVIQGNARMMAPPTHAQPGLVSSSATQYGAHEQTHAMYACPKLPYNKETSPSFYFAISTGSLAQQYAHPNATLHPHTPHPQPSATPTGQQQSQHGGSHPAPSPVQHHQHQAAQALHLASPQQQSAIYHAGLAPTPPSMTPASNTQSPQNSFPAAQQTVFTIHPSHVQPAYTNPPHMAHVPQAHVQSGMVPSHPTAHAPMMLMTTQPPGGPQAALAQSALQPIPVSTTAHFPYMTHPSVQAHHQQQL

Row | Structure (SMILES) | Potency
1 | COC(=O)c1cc(=O)n(-c2ccc(F)cc2)/c(=N/c2ccc(F)cc2)s1 | 23.8 µM (active)
2 | Cc1cccn2c(=O)c3cc(C(=O)NC4CCCC4)c(=N)n(Cc4ccc(F)cc4)c3nc12 | inactive
3 | C#CC(=O)N(c1ccc(OC)cc1OC)C(C(=O)NC1CCCC1)c1cccs1 (centres undefined) | 2.12 µM (active)
4 | COCCCn1c(C)nnc1SCc1ccc(C(C)(C)C)cc1 | inactive
5 | Cc1ccc(S(=O)(=O)N2CCOCC2)cc1C(=O)N1C(=O)c2cccc(N)c2C1=O | inactive
6 | CCOc1cc(NC(=O)c2cccs2)c(OCC)cc1NC(=O)c1ccccn1 | inactive
7 | O=C1Nc2cc(C(=O)N3CCOCC3)ccc2S/C1=C/c1ccccc1F | inactive
8 | O=C(CN1C(=O)c2cccc3cccc1c23)NC1CCCCC1 | inactive
9 | CSc1ccc(CN(C)Cc2nc(O)c3ccccc3n2)cc1 | inactive
10 | CN(C)CCn1cnc2c(c1=N)C(c1ccccc1)c1ccc3ccccc3c1O2 (centres undefined) | 28.2 µM (active)
11 | COC(=O)c1ccc(C)c(NC(=O)CSc2nc3nc(O)cc(O)c3s2)c1 | inactive
12 | COc1ccc(S(=O)(=O)NCCc2cn3nc(C)c(C)nc3n2)cc1 | inactive
13 | CCOC(=O)c1sc(-c2ccc(Cl)cc2)nc1O | inactive
14 | Cc1c(C(=O)Nc2ccc(S(=O)(=O)N(C)C3CCN(C)CC3)cc2)oc2c(Cl)cccc12 | 39.8 µM (active)
15 | CCOC(=O)c1c(C)oc2c1c(C(c1ccccc1)N1CCOCC1)c(O)c1ccccc12 (centres undefined) | 39.8 µM (active)
16 | Oc1ncnc2sc3c(c12)CN(Cc1ccccc1)CC3 | inactive
17 | CCOC(=O)C1=C(C)OC(N)=C(C#N)C1c1cccs1 (centres undefined) | inactive
18 | N#CC1=C(N)Oc2cc(N)ccc2C1c1ccccc1F (centres undefined) | inactive
19 | CCOc1ccc(S(=O)(=O)[N-]c2nc3ccccc3nc2-[n+]2ccc(NC(=O)c3ccccc3C)cc2)cc1 | inactive
20 | Cc1ccc(CN2C(=O)C(=O)c3cc(Br)cc(C)c32)cc1 | 39.8 µM (active)
21 | CN(C)CCCNc1cc(C(C)(C)C)nc2c(-c3ccc(Cl)cc3)cnn12 | 39.8 µM (active)
22 | CCOC(=O)CSC1=N/C(=C/c2ccc(-n3cncn3)cc2)C(=O)N1C(C)=O | inactive
23 | COc1cc(/C=C/c2nc3ccccc3s2)cc(OC)c1O | inactive
24 | COc1ccc(C(=O)c2sc3nc(C)cc(-c4cccs4)c3c2N)cc1 | inactive
25 | CCn1c(/C=C/c2ccc(O)cc2)nc2ccccc2c1=O | inactive
26 | Cc1cc(Br)ccc1NC(=O)CNC(=O)c1cnn(C)c1 | inactive

Row | Structure (SMILES) | Potency
27 | CCOc1ccc(C2C=C(c3ccc(C)cc3)Nc3nnnn32)cc1 (centres undefined) | inactive
28 | CCN(CC)CCCN(Cc1cc2cc3c(cc2nc1O)OCO3)C(S)=Nc1ccc(OC)cc1 | inactive
29 | COc1ccc(F)cc1S(=O)(=O)Nc1cccc(-c2ccc(N3CCCCCC3)nn2)c1 | 39.8 µM (active)
30 | Cc1c(NC(=O)Nc2ccc(Cl)c(Cl)c2)sc(=S)n1C | 39.8 µM (active)
31 | Nc1c(C(=O)Nc2ccc(S(=O)(=O)N3CCCC3)cc2)sc2nc3ccc(OC(F)(F)F)cc3cc12 | 4.47 µM (active)
32 | Fc1ccc(C2=CC(c3ccc(Br)o3)n3ncnc3N2)cc1 (centres undefined) | inactive
33 | COCCCN=C(S)NCCNc1nc2c(C)c(C)ccc2cc1C#N | inactive
34 | CS(=O)(=O)c1nc([N+](=O)[O-])nn1CCCc1ccccc1 | 39.8 µM (active)
35 | CCCCc1cc(=O)oc2c(CN(C)C)c(O)ccc12 | inactive
36 | COc1ccccc1N1C(=O)C2C(C(=O)c3ccccc3)=NN(c3ccccc3)C2C1=O (centres undefined) | inactive
37 | CCN(CC)c1ccc2cc(C#N)c(=O)oc2c1 | inactive
38 | Cc1csc(N=Nc2ccc(N(C)C)cc2)[n+]1[O-] | 14.1 µM (active)
39 | CC(=O)c1ccc(NC(=O)COC(=O)Cc2ccsc2)cc1 | inactive
40 | O=c1cc(CSc2nc(O)c3ccccc3n2)c2ccc(O)cc2o1 | inactive
41 | O=C(CNC(=O)C1CCCCC1)OCn1nnc2ccccc2c1=O | inactive
42 | Cc1ccc(S(=O)(=O)c2cc3ccccc3oc2=O)cc1 | inactive
43 | CCOC(=O)CN1C(=O)S/C(=C\c2ccc3c(c2)OCO3)C1=O | inactive
44 | O=c1oc(-c2ccccc2)cc(Cl)c1Cl | 29.9 µM (active)
45 | COC(=O)c1ccc(N2C(c3cc(OC)cc(OC)c3)=Cc3ccc(-c4cccnc4)cc3C2CC(=O)C2CC2)cc1 (centres undefined) | inactive
46 | Brc1ccc(COc2ncnc3ccccc23)cc1 | inactive
47 | CCOC(=O)c1cc2c(=O)n3ccccc3nc2n(Cc2ccco2)/c1=N\C(=O)c1cccc(F)c1 | inactive
48 | C/C(=N\Nc1ccc([N+](=O)[O-])cc1)c1cc2ccccc2o1 | inactive
49 | COCCCNC(=O)c1ccc2nc3ccccc3c(=O)n2c1 | inactive
50 | COc1ccc(C)cc1NC(=O)c1cc(-c2ccccc2)nc2c1cnn2C(C)C | inactive
51 | O=C(CSc1ccccc1)NCCc1ccc(F)cc1 | inactive
52 | CCN(CC)c1ccc(N)cc1 | 31.6 µM (active)

Row | Structure (SMILES) | Potency
53 | CCOC(=O)c1c(C)oc2c1c(C(c1cccnc1)N1CCOCC1)c(O)c1ccccc12 (centres undefined) | 39.8 µM (active)
54 | Cn1c(=O)nc2n(Cc3ccccc3)c3ccccc3cc-2c1=O | inactive
55 | COc1cccc(/C=C/c2nc(C#N)c(NC3CCCCC3)o2)c1 | inactive
56 | CCN(CC)c1cc(C)c2cc(NC(=O)c3cc(OC)cc(OC)c3)ccc2n1 | 35.5 µM (active)
57 | COc1ccc(/C=C/C(=O)c2ccccc2)cc1Cn1nnc2ccccc21 | 39.8 µM (active)
58 | CCNc1nc(N)c(C(=O)C23CC4CC(CC(C4)C2)C3)s1 | inactive
59 | Cn1ccnc1C(=O)C1CCCN(Cc2c[nH]nc2-c2ccc(-c3ccccc3)cc2)C1 (centres undefined) | inactive
60 | Cc1nc(SCc2ccccc2)nc2c1CCC2 | inactive
61 | CCS(=O)(=O)c1ncc(Cl)c(C(=O)Nc2ccc(C)cc2)n1 | 35.5 µM (active)
62 | O=S(=O)(NCc1ccccc1)c1ccc(S(=O)(=O)N2CCCC2)cc1 | inactive
63 | CCCC(/C=C/c1ccc(OC(C)=O)cc1)=C1/c2ccccc2C(=O)N1c1ccccc1 | inactive
64 | Cc1ccc2nc(NCCC(=O)O)nc(-c3ccccc3)c2c1 | inactive
65 | Cc1nc(-c2ccc(S(=O)(=O)Nc3cccc(S(N)(=O)=O)c3)s2)cs1 | inactive
66 | O=C(CCc1ccccc1)NC(=S)Nc1ccccc1Br | inactive
67 | COc1ccc(CCNC(=O)c2coc(=O)c(Br)c2)cc1 | 20 µM (active)
68 | COc1cc(NS(=O)(=O)c2ccc3ccccc3c2)c2ncccc2c1 | inactive
69 | Cc1cc(C(=O)CCl)c(C)n1-c1cccc(S(=O)(=O)N2CCOCC2)c1 | 21.2 µM (active)
70 | CC1CC(C)CN(C(=O)CCc2ccccc2)C1 (centres undefined) | inactive
71 | Cc1c(C(=O)c2cccc([N+](=O)[O-])c2)c2ccccn2c1CCC#N | inactive
72 | O=C(O)c1cc(-c2ccc(/C=C3/SC(=S)N(Cc4ccccc4)C3=O)o2)ccc1Cl | inactive
73 | Oc1nccc(SCc2ccc(Cl)cc2Cl)n1 | inactive
74 | CCCCc1c(-c2ccccc2Br)ncn1CCc1ccccc1OC | 28.2 µM (active)
75 | CCOc1cc(/C=C2\CCCc3c2nc2ccccc2c3C(=O)O)ccc1OC | inactive
76 | CCOc1ccccc1N(C(C)=O)S(=O)(=O)c1ccc(Cl)cc1 | inactive
77 | CC1(C)Cc2c(cnn2-c2ccccc2)C(NC(=O)CCN2CCCC2=O)C1 (centres undefined) | inactive
78 | CCOC(=O)c1cc2c(=O)n3ccccc3nc2n(CC2CCCO2)/c1=N\C(=O)c1ccc(OC)cc1OC (centres undefined) | inactive

Row | Structure (SMILES) | Potency
79 | Cc1cccc(COC[C@H](CC(C)C)N2CCN(C(=O)c3ccc(C(C)(C)C)cc3)CCC2=O)c1 | 39.8 µM (active)
80 | CN(C)Cc1ccccc1CNC(=O)c1cccc(S(=O)(=O)Nc2ccc3c(c2)OCO3)c1 | inactive
81 | CC1(C)Cc2nc(Cl)c(C(N)=O)cc2CO1 | inactive
82 | CCc1cnc(Nc2nc(C(N)Cc3ccc(Cl)cc3)cs2)nc1 (centres undefined) | 35.5 µM (active)
83 | O=C(Nc1ccc(F)cc1)c1cccc2ccccc12 | inactive
84 | COc1ccc2c(c1)CCc1cn3nc(C)cc3nc1-2 | inactive
85 | COc1ccc(NC(=O)CSc2nnc(C)n2C2CC2)cc1S(=O)(=O)N1CCOCC1 | inactive
86 | CN(C)c1ccnc2sc(C(=O)c3ccc(Br)cc3)c(N)c12 | inactive
87 | COc1ccccc1-c1nnc(Sc2nc([N+](=O)[O-])nn2C)o1 | 11.2 µM (active)
88 | Nc1cccc2c1C(=O)N(CCOc1ccc(F)cc1)C2=O | inactive
89 | CN(C(=O)c1cccc(NC(=O)Cc2ccc(NC(=O)C3CCCN(C(=O)CCc4ccccc4)C3)cc2)c1)C1CCCCC1 (centres undefined) | 17.8 µM (active)
90 | Cc1ccc(C(=O)Sc2cccccc2=O)cc1 | 2.51 µM (active)
91 | COc1ccc2sc(-c3ccc(N(C)C)cc3)c(C#CCO)c2c1 | inactive
92 | Cc1cc(C)c(S(=O)(=O)Nc2cc(SCC(=O)O)c(O)c3ccccc23)cc1C | 20 µM (active)
93 | CC(=O)C1=NN(c2ccccc2)C(c2ccc3c(c2)OCO3)N1c1ccccc1 (centres undefined) | inactive
94 | CCOC(=O)c1cc2c(=O)n3ccccc3nc2n(CC(C)C)/c1=N\C(=O)C(C)Oc1ccccc1 (centres undefined) | inactive
95 | CCCCc1c(-c2ccccc2F)ncn1CCc1ccccc1OC | 31.6 µM (active)
96 | CC(=O)Nc1ccc(NC(=O)CSc2ccc3nnc(CCNC(=O)c4ccccc4)n3n2)cc1 | inactive
97 | Cc1nc(CS(=O)(=O)c2ccccn2)sc1C(=O)NNC(=O)c1ccccc1 | inactive
98 | Cc1n[nH]c(C)c1S(=O)(=O)N(CC(=O)NC(C)c1ccccc1)c1ccc(C(C)C)cc1 (centres undefined) | 35.5 µM (active)
99 | CCOc1cc(C(=O)NC2=NCCS2)cc(OCC)c1OCC | inactive
100 | CC(Oc1ccccc1Cl)C(=O)Nc1ccc(S(=O)(=O)N2CCCC2)cc1 (centres undefined) | 35.5 µM (active)
101 | CCCCCc1cc(=O)oc2c(C(CCN3CCCC(C)C3)c3ccc(OC)cc3)c(OC)cc(OC)c12 (centres undefined) | 31.6 µM (active)
102 | Cc1ccc([C@H]2C[C@@H](O)[C@H](n3cc(-c4ccc(F)cc4)nn3)CN2C(=O)C2CCCCC2)cc1 | 22.4 µM (active)
103 | Cc1ccccc1/C=C/c1nc2ccccc2c(=O)n1CCc1ccccc1 | inactive
104 | COc1cccc(CNC(=O)Cc2csc(Nc3nc(S)nc4ccccc34)n2)c1 | inactive
